Source: PubChem BioAssay
CHO-K1 Ca PAM – M1 PAM counterscreen hit in parental CHO-K1 cells; ATP EC20, Fluo-8 calcium fluorescence; 0% at ATP EC20, 100% at ATP max; activation, % at 3 µM; actives 0.02% (n = 360,000); AID 602247;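 active = activation above the run cutoff, the mean activation of all test compounds plus 3 SD, cut at about 40% in these data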;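 note: peak over basal fluorescence ratio in a 140 s read after ATP addition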
CHO-K1 Ca antag – M1 antagonist counterscreen hit in parental CHO-K1 cells | ATP-induced calcium, Fluo-8 fluorescence | inhibition, % at 3 µM | actives 0.6% (n = 360,000) | AID 602250;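 active = inhibition above a per-plate cutoff, the plate's mean sample inhibition plus 3 SD, cut at about 24% in these data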
M1 ag parental – nonselective activator or artifact in parental CHO-K1 cells; actives 0.48% (n = 360,000); activation, % at 3 µM; AID 602248; Fluo-8 calcium fluorescence; scaled to maximal ATP response, vehicle zero; in the data active = activation above about 15%;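 note: untransfected CHO-K1 host cells lacking M1 receptor as counterscreen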
M1 antag – human CHRM1 antagonism; P11229; CHO-K1 hM1, Fluo-8 calcium fluorescence, ACh EC80 antagonist; inhibition, % at 3 µM; actives 1.3% (n = 360,000);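 active = percent inhibition above its own plate's cutoff, namely the mean of that plate's compound wells plus 3 SD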;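 note: peak over basal fluorescence ratio during 140 s after agonist addition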
Target sequence (P11229 whole entry, looked up): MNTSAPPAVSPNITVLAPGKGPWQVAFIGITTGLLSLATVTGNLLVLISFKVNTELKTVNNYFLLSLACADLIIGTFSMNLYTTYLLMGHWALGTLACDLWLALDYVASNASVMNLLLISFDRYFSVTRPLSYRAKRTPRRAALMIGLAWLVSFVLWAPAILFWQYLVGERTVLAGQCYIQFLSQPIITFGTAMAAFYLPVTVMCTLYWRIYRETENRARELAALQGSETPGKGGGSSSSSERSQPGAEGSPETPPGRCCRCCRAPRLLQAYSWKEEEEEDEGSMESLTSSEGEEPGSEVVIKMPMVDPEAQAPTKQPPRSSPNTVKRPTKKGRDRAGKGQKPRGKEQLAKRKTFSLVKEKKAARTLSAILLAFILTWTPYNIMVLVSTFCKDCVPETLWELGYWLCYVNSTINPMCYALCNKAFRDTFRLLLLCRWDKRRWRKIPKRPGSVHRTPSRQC
M1 ag – agonists of human M1 muscarinic receptor | actives 0.33% (n = 360,000) | CHO-K1 hM1, Fluo-8 calcium fluorescence, agonist mode; 0% DMSO, 100% acetylcholine EC100 | activation, % at 3 µM;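 active = activation above the run's mean compound activation plus 3 SD, cut at about 16% in these data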;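 note: peak over basal fluorescence ratio within a 140 s kinetic read after compound addition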
M1 PAM – human CHRM1 positive allosteric modulation | P11229 | CHO-K1 hM1, Fluo-8 calcium fluorescence, ACh EC20; 0% = ACh EC20, 100% = maximal ACh | activation, % at 3 µM | actives 0.088% (n = 360,000); in the data active = activation above about 19%, passing the limit was not always enough
Numbers stand for hits. Sampled rows, rich in hits. Any-hit rate of the full collection: about 2.3%.

What do the screens show for `CCOC(=O)C1CCN(C(=O)COc2ccc(Cl)cc2C)CC1`?
CHO-K1 Ca PAM: inactive; CHO-K1 Ca antag: inactive; M1 ag parental: inactive; M1 antag: inactive; M1 ag: inactive; M1 PAM: inactive

Results for CC1CCCN(CCCNC(=O)C2CCCN(c3ncnc4c3nc3n4CCCCC3)C2)C1 (stereo not given) ?
CHO-K1 Ca PAM: inactive; CHO-K1 Ca antag: inactive; M1 ag parental: inactive; M1 antag: inactive; M1 ag: inactive; M1 PAM: inactive

How did COc1ccccc1C(=O)C1CCCN(Cc2cccc3nccnc23)C1 (stereo not given) do in these assays?
CHO-K1 Ca PAM: inactive; CHO-K1 Ca antag: inactive; M1 ag parental: inactive; M1 antag: 45; M1 ag: inactive; M1 PAM: inactive

Results for CC(C)Oc1ccc(CNC(=O)CC(c2ccccc2)c2cc(Cl)ccc2O)cc1 (stereo not given) ?
CHO-K1 Ca PAM: inactive; CHO-K1 Ca antag: inactive; M1 ag parental: inactive; M1 antag: inactive; M1 ag: inactive; M1 PAM: inactive

How did CCOC(=O)N1CCC(N2CCN(C3CCCC3)C(CCO)C2)CC1 (stereo not given) do in these assays?
CHO-K1 Ca PAM: inactive; CHO-K1 Ca antag: inactive; M1 ag parental: inactive; M1 antag: 47; M1 ag: inactive; M1 PAM: inactive

Results for CCSc1nnc(NC(=O)c2ccc(Br)s2)s1 ?
CHO-K1 Ca PAM: inactive; CHO-K1 Ca antag: inactive; M1 ag parental: inactive; M1 antag: inactive; M1 ag: inactive; M1 PAM: inactive

How did COC(=O)c1ccc(OC)c(CSc2nnc(COc3ccccc3)o2)c1 do in these assays?
CHO-K1 Ca PAM: inactive; CHO-K1 Ca antag: inactive; M1 ag parental: inactive; M1 antag: inactive; M1 ag: inactive; M1 PAM: inactive

How did CCCN(CCC)CCOc1cc(C)ccc1C(C)C do in these assays?
CHO-K1 Ca PAM: inactive; CHO-K1 Ca antag: inactive; M1 ag parental: inactive; M1 antag: inactive; M1 ag: inactive; M1 PAM: inactive

What do the screens show for `CCCN1CCN(CC(=O)Nc2nnc(CC)s2)CC1`?
CHO-K1 Ca PAM: inactive; CHO-K1 Ca antag: inactive; M1 ag parental: inactive; M1 antag: inactive; M1 ag: inactive; M1 PAM: inactive

Results for CC1CCCN(S(=O)(=O)c2ccc(C(=O)Nc3nnc(C4CC4)o3)cc2)C1 (stereo not given) ?
CHO-K1 Ca PAM: inactive; CHO-K1 Ca antag: 24.6; M1 ag parental: inactive; M1 antag: inactive; M1 ag: inactive; M1 PAM: inactive

What do the screens show for `COc1ccc(CN(C)C(C)C(=O)Nc2ccc(S(=O)(=O)N3CCCCC3)cc2)c(OC)c1` (stereo not given)?
CHO-K1 Ca PAM: inactive; CHO-K1 Ca antag: inactive; M1 ag parental: inactive; M1 antag: 90.7; M1 ag: inactive; M1 PAM: inactive

Results for Cc1ccc(Cn2nc(C)c(NC(=O)CCCn3nc(C)c([N+](=O)[O-])c3C)c2C)cc1 ?
CHO-K1 Ca PAM: inactive; CHO-K1 Ca antag: inactive; M1 ag parental: inactive; M1 antag: inactive; M1 ag: inactive; M1 PAM: inactive

What do the screens show for `CCOc1cccc(CN2CCC(Oc3ccc(C(=O)N4CCCC4)cc3)CC2)c1`?
CHO-K1 Ca PAM: inactive; CHO-K1 Ca antag: inactive; M1 ag parental: inactive; M1 antag: 49; M1 ag: inactive; M1 PAM: inactive

What do the screens show for `CC1CN(c2nc(Nc3ccccc3F)nc(N)c2[N+](=O)[O-])CC(C)O1` (stereo not given)?
CHO-K1 Ca PAM: inactive; CHO-K1 Ca antag: inactive; M1 ag parental: inactive; M1 antag: inactive; M1 ag: inactive; M1 PAM: inactive

What do the screens show for `O=C(CNC(=O)c1ccc(S(=O)(=O)N2CCCC2)cc1)N/N=C/c1c(Cl)cccc1Cl`?
CHO-K1 Ca PAM: inactive; CHO-K1 Ca antag: inactive; M1 ag parental: 20; M1 antag: inactive; M1 ag: inactive; M1 PAM: inactive

How did CN(C)CC#CCC(O)(c1ccccc1)c1ccccc1 do in these assays?
CHO-K1 Ca PAM: inactive; CHO-K1 Ca antag: inactive; M1 ag parental: inactive; M1 antag: 87.1; M1 ag: inactive; M1 PAM: inactive

How did CC(C)NC(=O)c1ccc(CN2CCC(Cc3ccccc3)CC2)cc1 do in these assays?
CHO-K1 Ca PAM: inactive; CHO-K1 Ca antag: inactive; M1 ag parental: inactive; M1 antag: 84.4; M1 ag: inactive; M1 PAM: inactive

How did CN(CCOc1ccc(Cl)cc1)C(=O)CN1C(=O)NC2(CCCCC2)C1=O do in these assays?
CHO-K1 Ca PAM: inactive; CHO-K1 Ca antag: inactive; M1 ag parental: inactive; M1 antag: inactive; M1 ag: inactive; M1 PAM: inactive

Results for CCOC(=O)c1ccc(N2CCN(c3ccccc3F)CC2)c(NC(=O)Nc2cccc(OC)c2)c1 ?
CHO-K1 Ca PAM: inactive; CHO-K1 Ca antag: 41; M1 ag parental: inactive; M1 antag: 32; M1 ag: inactive; M1 PAM: inactive

How did COc1ccc(C(=O)Nc2nnc(Cc3ccccc3)s2)c(OC)c1 do in these assays?
CHO-K1 Ca PAM: inactive; CHO-K1 Ca antag: inactive; M1 ag parental: inactive; M1 antag: inactive; M1 ag: inactive; M1 PAM: inactive

How did COc1ccc(CN2CCCCCC2)cc1 do in these assays?
CHO-K1 Ca PAM: inactive; CHO-K1 Ca antag: 25; M1 ag parental: inactive; M1 antag: inactive; M1 ag: inactive; M1 PAM: inactive

What do the screens show for `COc1cc(NC(=O)C(C)Oc2ccccc2)c(OC)cc1NC(=O)c1ccccc1` (stereo not given)?
CHO-K1 Ca PAM: inactive; CHO-K1 Ca antag: 24; M1 ag parental: inactive; M1 antag: inactive; M1 ag: inactive; M1 PAM: inactive

What do the screens show for `N#CC(c1nc2ccccc2nc1N1CCCC1)S(=O)(=O)c1ccccc1` (stereo not given)?
CHO-K1 Ca PAM: inactive; CHO-K1 Ca antag: inactive; M1 ag parental: inactive; M1 antag: inactive; M1 ag: inactive; M1 PAM: inactive

Results for O=C(CCn1c(=S)oc2ccccc21)Nc1ccccc1F ?
CHO-K1 Ca PAM: inactive; CHO-K1 Ca antag: 26; M1 ag parental: inactive; M1 antag: inactive; M1 ag: inactive; M1 PAM: inactive

Results for COc1cc2c(c(OC)c1OC)C(c1ccc(C)cc1)CC(=O)O2 (stereo not given) ?
CHO-K1 Ca PAM: inactive; CHO-K1 Ca antag: inactive; M1 ag parental: inactive; M1 antag: inactive; M1 ag: inactive; M1 PAM: inactive

How did CC1CCCC(NC(=O)c2ccc3c(SCC(=O)O)c4c(nc3c2)CCC4)C1C (stereo not given) do in these assays?
CHO-K1 Ca PAM: inactive; CHO-K1 Ca antag: inactive; M1 ag parental: inactive; M1 antag: 39; M1 ag: inactive; M1 PAM: inactive

How did O=C(CNC(=O)CNC(=O)c1ccc(Cl)cc1Cl)NCc1cccc(Cl)c1 do in these assays?
CHO-K1 Ca PAM: inactive; CHO-K1 Ca antag: inactive; M1 ag parental: inactive; M1 antag: inactive; M1 ag: inactive; M1 PAM: inactive

What do the screens show for `CCN(CC(=O)Nc1ccccc1C(F)(F)F)CC(=O)c1[nH]c(C)c(C(C)=O)c1C`?
CHO-K1 Ca PAM: inactive; CHO-K1 Ca antag: 29.2; M1 ag parental: inactive; M1 antag: inactive; M1 ag: inactive; M1 PAM: inactive
